± gives the standard deviation of the averaged measurements. About 5,400 targets were measured; listed, in parts, are those with the largest changes and a random draw of the rest.
Compound: Nc1nc2c(ncn2[C@@H]2O[C@H](COP(=O)(O)OP(=O)(O)OP(=O)(O)O)[C@@H](O)[C@H]2O)c(=O)[nH]1 [guanosine triphosphate]
Test: NP40-soluble protein abundance relative to vehicle (solubility fold change) (ratio); higher = more soluble protein in presence of GTP
Procedure, shortened: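 Crude Jurkat lysate, prepared by Dounce homogenisation, was exposed to eight concentrations from 0.1 to 10 mM for 10 min at room temperature and then 3 min at 37 °C. Solubilisation used 0.8% NP40 with benzonase for 60 min at 4 °C, followed by ultracentrifugation and TMT labelling of the supernatant for LC-MS/MS. After vsn normalisation of intensities, each value is the fold change against the detergent-processed vehicle within each replicate, across three independent experiments.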

UniProt Q8N766, sequence (Q8N766 whole entry): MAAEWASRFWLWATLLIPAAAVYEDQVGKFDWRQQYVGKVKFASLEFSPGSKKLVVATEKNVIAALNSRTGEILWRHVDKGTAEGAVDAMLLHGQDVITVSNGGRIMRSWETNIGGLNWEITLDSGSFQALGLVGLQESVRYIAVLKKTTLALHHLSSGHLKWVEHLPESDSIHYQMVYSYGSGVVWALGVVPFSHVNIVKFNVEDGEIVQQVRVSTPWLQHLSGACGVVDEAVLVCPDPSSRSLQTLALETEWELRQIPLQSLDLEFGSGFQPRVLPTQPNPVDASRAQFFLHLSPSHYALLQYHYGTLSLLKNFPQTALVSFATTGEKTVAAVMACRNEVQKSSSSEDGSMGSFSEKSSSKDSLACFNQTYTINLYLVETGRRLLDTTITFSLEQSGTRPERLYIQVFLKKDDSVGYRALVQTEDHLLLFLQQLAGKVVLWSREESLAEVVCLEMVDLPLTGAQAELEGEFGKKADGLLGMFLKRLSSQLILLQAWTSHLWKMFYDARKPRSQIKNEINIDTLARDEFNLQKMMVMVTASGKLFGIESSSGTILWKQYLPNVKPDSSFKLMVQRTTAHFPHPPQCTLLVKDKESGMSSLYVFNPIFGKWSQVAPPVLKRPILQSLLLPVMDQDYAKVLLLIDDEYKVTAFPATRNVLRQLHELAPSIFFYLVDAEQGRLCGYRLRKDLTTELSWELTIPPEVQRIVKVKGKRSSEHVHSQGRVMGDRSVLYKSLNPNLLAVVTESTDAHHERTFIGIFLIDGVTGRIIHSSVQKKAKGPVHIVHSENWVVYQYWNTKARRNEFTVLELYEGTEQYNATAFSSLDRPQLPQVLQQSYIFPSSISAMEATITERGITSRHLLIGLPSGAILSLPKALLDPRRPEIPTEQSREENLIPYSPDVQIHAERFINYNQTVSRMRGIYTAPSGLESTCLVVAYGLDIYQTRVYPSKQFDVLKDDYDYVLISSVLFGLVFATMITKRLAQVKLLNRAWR
UniProt Q8IZ83, sequence (Q8IZ83 whole entry): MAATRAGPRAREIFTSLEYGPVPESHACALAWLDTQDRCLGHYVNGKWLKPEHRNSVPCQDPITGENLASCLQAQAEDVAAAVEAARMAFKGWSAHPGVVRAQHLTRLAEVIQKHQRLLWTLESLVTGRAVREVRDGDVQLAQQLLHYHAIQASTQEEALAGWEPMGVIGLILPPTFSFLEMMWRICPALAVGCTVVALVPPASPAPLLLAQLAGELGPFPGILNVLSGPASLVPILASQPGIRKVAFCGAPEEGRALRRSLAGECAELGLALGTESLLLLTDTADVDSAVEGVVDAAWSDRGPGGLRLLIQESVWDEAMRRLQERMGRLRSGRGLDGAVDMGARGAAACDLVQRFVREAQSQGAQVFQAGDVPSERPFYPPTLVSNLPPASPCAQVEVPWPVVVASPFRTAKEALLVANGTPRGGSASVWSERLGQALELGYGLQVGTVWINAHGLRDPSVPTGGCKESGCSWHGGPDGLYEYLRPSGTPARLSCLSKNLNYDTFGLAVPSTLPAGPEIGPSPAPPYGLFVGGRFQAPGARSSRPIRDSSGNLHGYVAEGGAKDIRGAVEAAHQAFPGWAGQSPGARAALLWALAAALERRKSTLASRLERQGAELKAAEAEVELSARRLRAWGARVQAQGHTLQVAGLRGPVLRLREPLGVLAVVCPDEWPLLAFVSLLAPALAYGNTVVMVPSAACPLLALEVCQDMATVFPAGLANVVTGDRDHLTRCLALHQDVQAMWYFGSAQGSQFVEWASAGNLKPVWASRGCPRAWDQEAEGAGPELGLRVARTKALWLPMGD
UniProt Q14789, sequence (Q14789 whole entry): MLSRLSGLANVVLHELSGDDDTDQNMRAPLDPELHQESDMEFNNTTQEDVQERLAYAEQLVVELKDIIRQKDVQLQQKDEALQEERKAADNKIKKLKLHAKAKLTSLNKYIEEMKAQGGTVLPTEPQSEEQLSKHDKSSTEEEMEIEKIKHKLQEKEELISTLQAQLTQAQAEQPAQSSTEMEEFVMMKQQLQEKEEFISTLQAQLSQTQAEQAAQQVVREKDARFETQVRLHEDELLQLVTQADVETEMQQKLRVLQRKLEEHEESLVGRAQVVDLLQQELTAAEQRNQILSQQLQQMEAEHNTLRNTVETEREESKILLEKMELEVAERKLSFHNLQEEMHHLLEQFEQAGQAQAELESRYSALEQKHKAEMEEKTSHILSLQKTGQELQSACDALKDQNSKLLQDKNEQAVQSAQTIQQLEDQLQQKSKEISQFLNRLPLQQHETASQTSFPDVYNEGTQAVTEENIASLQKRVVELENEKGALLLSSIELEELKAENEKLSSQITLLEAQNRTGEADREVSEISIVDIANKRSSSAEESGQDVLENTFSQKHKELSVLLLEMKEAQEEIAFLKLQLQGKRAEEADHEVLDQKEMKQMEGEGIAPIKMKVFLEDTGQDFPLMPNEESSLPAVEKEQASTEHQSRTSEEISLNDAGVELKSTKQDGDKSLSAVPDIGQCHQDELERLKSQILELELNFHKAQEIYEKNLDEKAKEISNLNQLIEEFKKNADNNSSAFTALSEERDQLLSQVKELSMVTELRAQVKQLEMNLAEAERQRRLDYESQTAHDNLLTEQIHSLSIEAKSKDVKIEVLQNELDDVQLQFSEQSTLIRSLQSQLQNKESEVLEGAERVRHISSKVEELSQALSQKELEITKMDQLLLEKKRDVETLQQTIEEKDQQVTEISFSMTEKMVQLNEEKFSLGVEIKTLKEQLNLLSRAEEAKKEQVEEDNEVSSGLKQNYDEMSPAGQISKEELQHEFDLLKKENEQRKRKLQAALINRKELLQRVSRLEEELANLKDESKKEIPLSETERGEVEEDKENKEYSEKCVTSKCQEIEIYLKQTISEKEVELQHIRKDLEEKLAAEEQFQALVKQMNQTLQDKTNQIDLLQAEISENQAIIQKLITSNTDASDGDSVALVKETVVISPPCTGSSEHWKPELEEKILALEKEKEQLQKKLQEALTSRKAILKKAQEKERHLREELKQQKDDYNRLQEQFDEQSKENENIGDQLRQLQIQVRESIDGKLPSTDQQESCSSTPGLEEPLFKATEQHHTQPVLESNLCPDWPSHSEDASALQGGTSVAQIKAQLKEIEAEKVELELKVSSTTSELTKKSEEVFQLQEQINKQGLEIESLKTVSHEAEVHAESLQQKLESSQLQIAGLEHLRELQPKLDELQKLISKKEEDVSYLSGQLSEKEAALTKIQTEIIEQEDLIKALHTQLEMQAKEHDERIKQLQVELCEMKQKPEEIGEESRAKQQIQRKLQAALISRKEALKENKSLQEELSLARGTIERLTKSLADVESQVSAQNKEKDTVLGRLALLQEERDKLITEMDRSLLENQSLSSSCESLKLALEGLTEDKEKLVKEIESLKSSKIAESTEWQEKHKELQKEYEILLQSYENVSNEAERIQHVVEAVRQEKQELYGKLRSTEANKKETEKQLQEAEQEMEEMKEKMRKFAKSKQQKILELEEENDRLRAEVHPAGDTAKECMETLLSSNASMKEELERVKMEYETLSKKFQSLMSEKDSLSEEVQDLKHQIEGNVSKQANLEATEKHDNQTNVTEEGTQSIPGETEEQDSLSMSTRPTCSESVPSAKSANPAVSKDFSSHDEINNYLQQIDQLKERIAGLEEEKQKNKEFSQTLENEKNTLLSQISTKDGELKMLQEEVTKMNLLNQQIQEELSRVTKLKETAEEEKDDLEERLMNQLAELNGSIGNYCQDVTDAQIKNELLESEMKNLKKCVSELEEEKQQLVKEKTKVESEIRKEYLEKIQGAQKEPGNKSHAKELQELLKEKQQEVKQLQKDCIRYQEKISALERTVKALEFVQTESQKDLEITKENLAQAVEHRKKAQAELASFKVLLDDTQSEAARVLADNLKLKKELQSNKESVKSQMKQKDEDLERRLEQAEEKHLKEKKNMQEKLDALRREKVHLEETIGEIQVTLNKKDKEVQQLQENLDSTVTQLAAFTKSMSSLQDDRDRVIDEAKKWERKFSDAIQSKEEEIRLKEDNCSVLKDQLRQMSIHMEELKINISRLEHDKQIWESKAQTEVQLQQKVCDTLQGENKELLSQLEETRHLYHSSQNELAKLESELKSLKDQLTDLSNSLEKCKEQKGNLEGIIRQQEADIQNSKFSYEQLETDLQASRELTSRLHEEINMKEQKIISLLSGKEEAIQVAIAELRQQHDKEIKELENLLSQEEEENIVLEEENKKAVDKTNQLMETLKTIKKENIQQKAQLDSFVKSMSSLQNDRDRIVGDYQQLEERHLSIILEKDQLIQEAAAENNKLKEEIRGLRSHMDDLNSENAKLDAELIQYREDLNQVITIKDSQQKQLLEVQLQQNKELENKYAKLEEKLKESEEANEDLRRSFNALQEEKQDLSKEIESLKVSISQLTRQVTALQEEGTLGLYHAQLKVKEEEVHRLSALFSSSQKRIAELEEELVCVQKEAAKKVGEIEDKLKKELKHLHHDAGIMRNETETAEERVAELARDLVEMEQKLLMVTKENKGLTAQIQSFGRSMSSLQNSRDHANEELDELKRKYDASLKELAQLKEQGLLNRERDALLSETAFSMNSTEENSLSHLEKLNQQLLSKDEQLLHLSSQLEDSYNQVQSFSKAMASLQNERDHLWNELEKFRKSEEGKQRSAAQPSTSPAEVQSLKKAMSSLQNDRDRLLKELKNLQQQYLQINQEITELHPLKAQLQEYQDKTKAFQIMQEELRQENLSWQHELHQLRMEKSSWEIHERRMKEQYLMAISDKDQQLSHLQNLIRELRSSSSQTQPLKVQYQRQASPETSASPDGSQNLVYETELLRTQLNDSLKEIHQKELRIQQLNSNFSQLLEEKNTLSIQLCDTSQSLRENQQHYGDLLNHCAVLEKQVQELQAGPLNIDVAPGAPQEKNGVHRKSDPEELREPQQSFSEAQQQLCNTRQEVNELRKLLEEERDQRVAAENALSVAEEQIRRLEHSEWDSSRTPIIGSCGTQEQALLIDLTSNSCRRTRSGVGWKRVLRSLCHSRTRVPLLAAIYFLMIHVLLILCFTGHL
UniProt Q15843, sequence (Q15843 whole entry, one chain of several): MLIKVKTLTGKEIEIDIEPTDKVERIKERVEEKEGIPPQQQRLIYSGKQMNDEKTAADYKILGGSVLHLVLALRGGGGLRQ

Target	NP40-soluble protein abundance (concentration: 0.1mM)	NP40-soluble protein abundance (concentration: 0.5mM)	NP40-soluble protein abundance (concentration: 1mM)	NP40-soluble protein abundance (concentration: 2mM)	NP40-soluble protein abundance (concentration: 4mM)	NP40-soluble protein abundance (concentration: 6mM)	NP40-soluble protein abundance (concentration: 8mM)	NP40-soluble protein abundance (concentration: 10mM)
UniProt Q8N766|Q8N766-2|Q8N766-3|Q8N766-4	1.01 ± 0.055	1.03 ± 0.1	0.938 ± 0.046	0.964 ± 0.12	0.951 ± 0.098	0.926 ± 0.093	0.901 ± 0.015	0.897 ± 0.063
UniProt P63092-2|P63092-3|P63092|P63092-4	0.973 ± 0.013	0.9607 ± 0.0034	0.922 ± 0.025	0.91 ± 0.024	0.882 ± 0.043	0.882 ± 0.038	0.873 ± 0.026	0.847 ± 0.031
UniProt P62805	0.891 ± 0.063	0.855 ± 0.058	0.972 ± 0.027	0.963 ± 0.053	1.08 ± 0.048	1.22 ± 0.054	1.2 ± 0.067	1.76 ± 0.14
ZC3H13 (UniProt Q5T200)	1.01 ± 0.055	1.02 ± 0.063	1.07 ± 0.054	1.08 ± 0.063	1.12 ± 0.059	1.12 ± 0.055	1.24 ± 0.099	1.18 ± 0.1
UniProt Q13303-2	1.05 ± 0.045	1.06 ± 0.11	0.954 ± 0.086	1 ± 0.14	0.984 ± 0.11	0.973 ± 0.14	0.898 ± 0.024	0.904 ± 0.043
MBLAC2 (UniProt Q68D91)	1.09 ± 0.12	1.03 ± 0.1	1 ± 0.11	1.02 ± 0.13	1.01 ± 0.11	0.941 ± 0.13	0.952 ± 0.097	0.929 ± 0.14
UniProt Q2TB10|A0A087WXB4	1.04 ± 0.1	1.15 ± 0.14	1.15 ± 0.12	1.36 ± 0.28	1.68 ± 0.48	1.9 ± 0.44	2.04 ± 0.64	2.54 ± 1.1
LDB1 (UniProt Q86U70)	1.066 ± 0.0088	1.04 ± 0.05	1 ± 0.056	0.989 ± 0.024	0.938 ± 0.043	0.951 ± 0.021	0.968 ± 0.047	0.931 ± 0.036
UniProt Q14789|Q14789-2	1 ± 0.019	0.984 ± 0.041	1.02 ± 0.022	0.989 ± 0.049	0.993 ± 0.026	1 ± 0.035	1.02 ± 0.046	1.01 ± 0.051
RAB8A (UniProt P61006)	0.928 ± 0.03	0.95 ± 0.039	0.903 ± 0.041	0.849 ± 0.068	0.812 ± 0.064	0.858 ± 0.085	0.828 ± 0.046	0.81 ± 0.075
UniProt Q6UXH1|Q6UXH1-4|Q6UXH1-5|Q6UXH1-6	0.968 ± 0.018	0.941 ± 0.046	1.03 ± 0.09	0.959 ± 0.093	0.935 ± 0.096	0.959 ± 0.12	0.95 ± 0.061	0.956 ± 0.088
UniProt Q13085|A0A087X126	1.09 ± 0.08	1.09 ± 0.11	1.03 ± 0.088	1.07 ± 0.14	1.05 ± 0.11	1.04 ± 0.097	0.975 ± 0.072	0.956 ± 0.056
UniProt Q16643|Q16643-2|Q16643-3	0.894 ± 0.061	0.888 ± 0.11	0.903 ± 0.11	0.905 ± 0.11	1.08 ± 0.1	1.24 ± 0.11	1.52 ± 0.15	1.81 ± 0.12
UniProt Q13427|E9PG73	0.978 ± 0.092	1.11 ± 0.12	1.18 ± 0.13	1.16 ± 0.098	1.09 ± 0.13	1.12 ± 0.12	1.21 ± 0.18	1.2 ± 0.2
UniProt Q14156|Q14156-3	1.13 ± 0.049	1.105 ± 0.011	1.09 ± 0.11	1.1 ± 0.021	1.21 ± 0.11	1.1 ± 0.16	1.0338 ± 0.00078	1.01 ± 0.013
FKBP3 (UniProt Q00688)	0.911 ± 0.048	0.906 ± 0.066	0.943 ± 0.073	0.906 ± 0.081	0.902 ± 0.081	0.905 ± 0.082	0.925 ± 0.077	0.943 ± 0.09
UniProt P62995|P62995-3	1.08 ± 0.077	1.36 ± 0.24	1.64 ± 0.54	1.73 ± 0.47	1.61 ± 0.64	1.54 ± 0.58	1.54 ± 0.62	1.41 ± 0.64
UniProt Q53EL6|Q53EL6-2	0.992 ± 0.14	1.08 ± 0.18	1.12 ± 0.24	1.23 ± 0.34	1.45 ± 0.45	1.66 ± 0.47	1.81 ± 0.48	2.16 ± 0.58
UniProt Q68E01|Q68E01-2	1.01 ± 0.028	1.01 ± 0.026	1.03 ± 0.027	1.03 ± 0.03	1.08 ± 0.026	1.12 ± 0.053	1.11 ± 0.036	1.11 ± 0.021
NANP (UniProt Q8TBE9)	1.07 ± 0.15	0.981 ± 0.11	0.954 ± 0.14	0.982 ± 0.16	0.904 ± 0.12	0.877 ± 0.14	0.891 ± 0.2	0.861 ± 0.15
UniProt P63151|E5RJV1	0.983 ± 0.037	1.02 ± 0.071	0.934 ± 0.068	0.931 ± 0.083	0.955 ± 0.079	0.887 ± 0.071	0.92 ± 0.016	0.8766 ± 0.0055
LEMD2 (UniProt Q8NC56)	1.09 ± 0.04	1.22 ± 0.11	1.32 ± 0.076	1.34 ± 0.15	1.34 ± 0.088	1.42 ± 0.11	1.48 ± 0.14	1.49 ± 0.21
UniProt Q8IXB1|Q8IXB1-2	1.17 ± 0.21	1.06 ± 0.11	1.08 ± 0.1	1.17 ± 0.15	1.1 ± 0.11	1.11 ± 0.16	1.1 ± 0.11	1.06 ± 0.084
ALDH16A1 (UniProt Q8IZ83)	1.11 ± 0.033	1.1 ± 0.076	1.13 ± 0.13	1.15 ± 0.12	1.16 ± 0.17	1.15 ± 0.15	1.16 ± 0.16	1.11 ± 0.15
EIF3A (UniProt Q14152)	1.05 ± 0.031	1.08 ± 0.018	1.09 ± 0.062	1.18 ± 0.12	1.38 ± 0.23	1.53 ± 0.28	1.74 ± 0.34	1.94 ± 0.38
UniProt Q8NCW5	0.907 ± 0.084	0.869 ± 0.041	0.991 ± 0.083	0.986 ± 0.055	0.967 ± 0.085	0.932 ± 0.08	0.895 ± 0.11	0.969 ± 0.1
TRAPPC6B (UniProt Q86SZ2)	1.06 ± 0.015	0.988 ± 0.077	0.954 ± 0.058	0.997 ± 0.092	0.999 ± 0.049	0.963 ± 0.088	0.885 ± 0.017	0.958 ± 0.065
UniProt Q15843|S4R3E9	1.1 ± 0.29	0.839 ± 0.092	1.25 ± 0.31	0.955 ± 0.21	1.09 ± 0.29	0.994 ± 0.18	1.11 ± 0.4	1.07 ± 0.25
SLC44A1 (UniProt Q8WWI5)	0.943 ± 0.066	0.931 ± 0.078	0.926 ± 0.061	0.894 ± 0.093	0.934 ± 0.07	0.879 ± 0.1	0.899 ± 0.1	0.938 ± 0.08
